Among the targets are XKRX; YAP1; YARS; XKR5; YWHAG; ZBTB8A; ZBTB5; ZBTB24; ZBTB39.
Common to all, as to assay: pooled miR-30 sensor sort-seq; sequence = guide strand
Common to all, as to conditions: shRNA
Further: reference of the scale not given here.

AATACCATTAGCACAACTCTAC: in the assay with XKRX, the sensor-assay potency score (higher = more potent) was -0.637.
The sequence TTGAACAAACTAAATGCTGTGA registered a sensor-assay potency score (higher = more potent) with YAP1 of 0.444.
The sequence TATAGAAGCACACAGAAGCATG registered a sensor-assay potency score (higher = more potent) with YARS of -1.29.
TAAAGTATCTTGCTGGACGTTT gave a sensor-assay potency score (higher = more potent) with YAP1 of -0.0595.
Take TTCTTCACATCCTCCTTCCGAT: in the assay with YARS, the sensor-assay potency score (higher = more potent) was -0.429.
The sequence TAAGTTTCACTATTCTTTCGAT had a sensor-assay potency score (higher = more potent) with XKRX of 0.293.
The sequence TAATATTGTACCCTAATCCAAA came in with a sensor-assay potency score (higher = more potent) with XKR5 of -1.28.
TAACAGAGAGCTAATCTGCTTG returned a sensor-assay potency score (higher = more potent) with XKRX of 0.29.
Regarding TAGCAGACAATTTTGACTGGAA, the sensor-assay potency score (higher = more potent) with XKR5 was determined as 0.477.
TTAAGGAAAGGATCTGAGCTAT: the sensor-assay potency score (higher = more potent) with YAP1 is -0.559.
Still for that read-out and setting: with TGCTGTGACATGAAGCATCTGA the figure was 0.636.
Sequence TAAACTCTGTCCATTGTCGAGG returned a sensor-assay potency score (higher = more potent) in the assay with XKRX of -0.536.
Consider TACACATCTAGTGTGTACTCTT, for which the sensor-assay potency score (higher = more potent) in the assay with YARS was -0.195.
TCTATTAGCATCTTCTTTCGGG: in the assay with XKRX, the sensor-assay potency score (higher = more potent) is 0.547.
Still for that read-out and setting: with TTCAGTAACACTTTCACTCCAA the figure was 0.565.
Regarding TTTTGCTGCCTGTTAATCCTGG, the sensor-assay potency score (higher = more potent) with YARS is -0.733.
Same read-out and setting: with TAGTGTGTACTCTTTGCTGAGC the figure was -0.796.
Turning to TTACACTGTTCCATGTCTGTAG, the sensor-assay potency score (higher = more potent) with YWHAG amounted to 0.201.
In turn, TCCTTCTCTATCTTCTCCCGGT had a sensor-assay potency score (higher = more potent) with YWHAG of -0.85.
Turning to TTCTACAATCTCCACATAGGAT, in the assay with ZBTB8A, the sensor-assay potency score (higher = more potent) is -0.772.
Sequence TTAAGTAATGTTTACATGCCTT had a sensor-assay potency score (higher = more potent) with ZBTB5 of -0.579.
Regarding TAAATCTTTTTCCACAAGCTTG, in the assay with ZBTB8A, the sensor-assay potency score (higher = more potent) is -1.26.
Sequence TGCACTTTGACAGAACATCTGC yielded a sensor-assay potency score (higher = more potent) in the assay with ZBTB5 of -0.0496.
For the sequence TCACAAAATACATCTTGCCTGC, the sensor-assay potency score (higher = more potent) in the assay with ZBTB8A is -0.43.
In the case of TTGAGAAGTATTCACTACTGGC, the sensor-assay potency score (higher = more potent) with ZBTB24 is 0.328.
In the assay with ZBTB39, TTGCTTGTGAAACAGCCCGGGG displayed a sensor-assay potency score (higher = more potent) of -1.25.
In the assay with ZBTB5, TAGGTTATTTGTGACTTCCAAA registered a sensor-assay potency score (higher = more potent) of -1.29.
In the assay with ZBTB39, TAAGCAGACACCAACATCCCTG displayed a sensor-assay potency score (higher = more potent) of -0.047.
On the same count and under the same terms, with TTAGACATCTACTATTTGGGGA the figure was 0.801.
Take TAAAGTAGCCGCTACTAGCGAA: the sensor-assay potency score (higher = more potent) in the assay with ZBTB8A is -0.929.
In the case of TTTGGTTAATCTGTCGTCGAAA, the sensor-assay potency score (higher = more potent) in the assay with ZBTB5 was -0.689.
As for TGTAGCTGAAGAATATTCCTGA, the sensor-assay potency score (higher = more potent) with ZBTB24 was found to be 0.823.
TACACTTATGACATCAGTCATC registered a sensor-assay potency score (higher = more potent) with ZBTB8A of -0.715.
Same read-out and setting: with TAAAAGTCTTACATACACTTAT the figure was -0.256.
TTCAACACTAGCAAAAACCTGT showed a sensor-assay potency score (higher = more potent) with ZBTB39 of -0.0406.
Same read-out and setting: with TTAGTTTCACACATGTCGCAGG the figure was -0.128.
Consider TTGTTGAGTATTCTTCTGGGAG, for which, in the assay with ZBTB8A, the sensor-assay potency score (higher = more potent) was -0.386.
Sequence ATCAAAACTAGTCTCAACCTGA had a sensor-assay potency score (higher = more potent) in the assay with ZBTB5 of 0.322.
Consider TAATCTGTCGTCGAAAACGGTA, for which the sensor-assay potency score (higher = more potent) in the assay with ZBTB5 is -0.933.
For the sequence TTAAACACAACACAGAACAGAA, the sensor-assay potency score (higher = more potent) in the assay with ZBTB39 is -0.952.
For TATTATGCTAGAGACAATCTGG, the sensor-assay potency score (higher = more potent) in the assay with ZBTB39 amounted to 0.145.
In the case of TAGCGAATAATACATTTCGATG, the sensor-assay potency score (higher = more potent) in the assay with ZBTB8A is -1.75.
As for TAGTGTTTCAAGCAAAACCATT, the sensor-assay potency score (higher = more potent) in the assay with ZBTB39 is -1.46.
For TTGGAAGTCTGTGTAAGCCTTT, the sensor-assay potency score (higher = more potent) with ZBTB24 is -0.108.
TTCAGCATCAATCTGTGCTTGT came in with a sensor-assay potency score (higher = more potent) in the assay with ZBTB8A of 0.622.
The sequence TTGTACTTAAAGACCTTGCCAC showed a sensor-assay potency score (higher = more potent) in the assay with ZBTB24 of -0.0819.
In the assay with ZBTB5, TTAATCTCACAAGACACTGGTC displayed a sensor-assay potency score (higher = more potent) of -0.0713.
Consider TAGAACTTTCTTGCACACCTGG, for which the sensor-assay potency score (higher = more potent) with ZBTB39 was -0.103.
In turn, TTTTTAATGGACTCTTTCCTTG returned a sensor-assay potency score (higher = more potent) in the assay with ZBTB8A of -0.893.
Sequence TTAAGTACACAGACCACCCAGC showed a sensor-assay potency score (higher = more potent) with ZBTB39 of -0.108.
With TTGACTTATAATGAGTAACTTC, the sensor-assay potency score (higher = more potent) in the assay with ZBTB8A is -0.468.
TACTTGATTACTTCTATGCTAT had a sensor-assay potency score (higher = more potent) with ZBTB5 of 0.0849.
TTTTGCATCACTATACAGGGAT: in the assay with ZBTB5, the sensor-assay potency score (higher = more potent) is 0.397.
On the same count and under the same terms, with TTGATAGAACTTTATGATCTGT the figure was 0.242.
As to AAGTCCACCACATAGGTCCTGG, in the assay with ZBTB39, the sensor-assay potency score (higher = more potent) is -0.52.
Regarding TTAACCACAAAGTTTTGTCTAT, in the assay with ZBTB24, the sensor-assay potency score (higher = more potent) was -0.0895.
On to TTACAAACTACTTTCTGACTGC, for which, in the assay with ZBTB5, the sensor-assay potency score (higher = more potent) was determined as 0.686.
TACAATGACACAATCACAGAGC came in with a sensor-assay potency score (higher = more potent) with ZBTB5 of 0.0287.
For TAAAGAAACATCAAAATCGAGT, in the assay with ZBTB39, the sensor-assay potency score (higher = more potent) was -0.558.
Sequence TTTCTTTCTCACTAATGTCTAA had a sensor-assay potency score (higher = more potent) with ZBTB8A of -0.493.

The record behind these values is the OligoGym collection.
